# Measured values from PubChem BioAssay (NCATS).
# Several values for one entry are separate records, joined by “and”; a condition that tells them apart may be missing. Equal values may be shown once. Inconclusive results are not listed. Unmarked numbers belong to inactive results. Activity calls are given as the source filed them. The call rests on the fitted dose curve; in most records, active means well fitted curve in the direction sought with a large enough effect; inconclusive means small, poorly fitted or top-dose-only effect, or another doubt; inactive means no such curve, though single readings can be large; an effect the other way counts as inactive or inconclusive.
# Key:
# [1] = biological target: Cellular tumor antigen p53 (Homo sapiens) (UniProt P04637); assay: Primary qHTS for small molecule compounds that upregulate eGFP-tagged delta133p53alpha (in N-terminal) cells. (AID 2060322); settings: NCI-H358 eGFP-delta133p53alpha fluorescence, 24 h; activation: stronger effect = higher value; further: nearly all actives have a fitted effect of over 75% in size; further: potency means the concentration at half of the fitted maximal effect;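 on activation: 0% = DMSO vehicle and 100% = reference activator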
# Chain of Cellular tumor antigen p53 (Homo sapiens) (P04637 whole entry, looked up): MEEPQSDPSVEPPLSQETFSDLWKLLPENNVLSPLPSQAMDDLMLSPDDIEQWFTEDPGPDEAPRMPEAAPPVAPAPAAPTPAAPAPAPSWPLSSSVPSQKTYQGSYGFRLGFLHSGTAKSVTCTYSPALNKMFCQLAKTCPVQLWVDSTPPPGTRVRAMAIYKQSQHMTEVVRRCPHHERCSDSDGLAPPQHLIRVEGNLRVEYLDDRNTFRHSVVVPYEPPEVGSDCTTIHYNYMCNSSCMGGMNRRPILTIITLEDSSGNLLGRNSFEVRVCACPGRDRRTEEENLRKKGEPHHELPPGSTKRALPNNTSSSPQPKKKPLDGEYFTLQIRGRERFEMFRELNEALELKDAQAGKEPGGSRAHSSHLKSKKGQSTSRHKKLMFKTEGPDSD
# Method in brief: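 NCI-H358 cells pre-induced 24 h with 10 ng/ml doxycycline to express N-terminal eGFP-delta133p53alpha, then dosed 24 h at 37C without doxycycline; fixed, Hoechst-stained, GFP intensity by laser scanning cytometry, normalized to DMSO (0%) and 57.5 uM 5-azacytidine (100%).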
# [2] = BET inhibitor-based combinations targeting novel dependencies in MECOM-rearranged (r) AML: SET-2 cell line (AID 2202231); settings: SET-2 AML cells viability, CellTiter-Glo luminescence, 48 h; viability: stronger effect = lower value, concentration not given here; further: nearly all actives have a fitted effect of over 35% in size; further: potency means the concentration at half of the fitted maximal effect;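 on viability: plate controls were DMSO treated cells for no effect and wells without cells for full effect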
# Method in brief: (§1)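 Each compound was tested at eleven concentrations on cells seeded at 500/well. After two days' incubation, ATP-based luminescence reported viability; responses relative to DMSO and blank wells yielded AUC and cell-line-centred Z-AUC.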
# [3] = biological target: Retinaldehyde dehydrogenase 3 (Homo sapiens) (UniProt P47895); assay: qHTS for Inhibitors of the Aldehyde Dehydrogenase Family (ALDH1A3) Primary screen (AID 2061315); settings: ALDH inhibition qHTS; series mostly up to 56 µM;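 further: plate controls were DMSO vehicle for no effect and reference inhibitor for full effect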
# [4] = BET inhibitor-based combinations targeting novel dependencies in MECOM-rearranged (r) AML: UCSD-AML1 cell line (AID 2202235); settings: UCSD-AML1 AML cells viability, CellTiter-Glo, 48 h; series mostly up to 46 µM; further: nearly all actives have a fitted effect of over 40% in size; further: potency means the concentration at half of the fitted maximal effect
# Method in brief: (§2)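 First, 500 cells per well were seeded; next, drugs were pinned as 11-point doses; then plates sat 48 hr in the incubator; finally CellTiter-Glo was added and luminescence read, with AUC and Z-AUC computed.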
# [5] = BET inhibitor-based combinations targeting novel dependencies in MECOM-rearranged (r) AML: AML-191 cell line (AID 2202236; further: nearly all actives have a fitted effect of over 35% in size; further: potency means the concentration at half of the fitted maximal effect); settings: AML-191 viability, CellTiter-Glo luminescence, 48 h; series mostly up to 46 µM
# Method in brief: as §1
# [6] = BET inhibitor-based combinations targeting novel dependencies in MECOM-rearranged (r) AML: AML-194 cell line (AID 2202237; further: nearly all actives have a fitted effect of over 40% in size; further: potency means the concentration at half of the fitted maximal effect); settings: AML-194 (MECOM-r AML) viability, CellTiter-Glo, 48 h; series mostly up to 46 µM
# Method in brief: as §1
# [7] = BET inhibitor-based combinations targeting novel dependencies in MECOM-rearranged (r) AML: OCI-AML3 cell line (AID 2202232); settings: CellTiter-Glo luminescence, 48 h; Potency: OCI-AML3 viability; series mostly up to 46 µM; further: nearly all actives have a fitted effect of over 35% in size; further: potency means the concentration at half of the fitted maximal effect
# Method in brief: as §1
# [8] = BET inhibitor-based combinations targeting novel dependencies in MECOM-rearranged (r) AML: MV-4-11 cell line (AID 2202233); settings: MV-4-11 AML viability, CellTiter-Glo luminescence, 48 h; series mostly up to 46 µM; further: nearly all actives have a fitted effect of over 45% in size; further: potency means the concentration at half of the fitted maximal effect
# Method in brief: as §2
# [9] = BET inhibitor-based combinations targeting novel dependencies in MECOM-rearranged (r) AML: HNT-34 cell line (AID 2202234); settings: HNT-34 AML viability, CellTiter-Glo luminescence, 48 h; series mostly up to 46 µM; further: nearly all actives have a fitted effect of over 35% in size; further: potency means the concentration at half of the fitted maximal effect
# Method in brief: as §2
Structure (SMILES),activation [1],viability [2] [%],Potency [3],Potency [4],Potency [5],Potency [6],Potency [7],Potency [8],Potency [9],Potency [1],Potency [2]
OCCC#Cc1nc(-c2ccc(F)cc2)c(-c2ccncc2)n1CCCc1ccccc1,17.2%,100,,,,,,,,,
COc1ccc2[nH]c(S(=O)Cc3ncc(C)c(OC)c3C)nc2n1 (stereo not given),10.7% and 10%,109,inactive,inactive,inactive,inactive,,,,,
O=C(NOCC(O)CO)c1cc(Br)c(F)c(F)c1Nc1ccc(I)cc1F (stereo not given),6.51%,95.8,,,,,0.0166 µM (active),0.209 µM (active),1.05 µM (active),,
COc1ccc(-c2nc3ccc(C4=NNC(=O)CC4C)cc3[nH]2)cc1 (stereo not given),15.8%,,inactive,11.8 µM (active),,,18.6 µM (active),11.8 µM (active),8.33 µM (active),,
Oc1cc(-c2nc(-c3ccccc3)[nH]c2-c2ccncc2)ccc1Cl,22.4%,,inactive,,,,4.17 µM (active),14.8 µM (active),7.42 µM (active),,
Cc1cc(Nc2ncc3c(n2)N(C)C(=O)N(c2cc(NC(=O)c4cccc(C(F)(F)F)c4)ccc2C)C3)n(C)n1,,,,0.417 µM (active),0.235 µM (active),,0.296 µM (active),0.0372 µM (active),0.0263 µM (active),0.432 µM (active),0.833 µM (active)
Cn1nnc2c(C(N)=O)ncn2c1=O,0% and 2.62%,102,,,,,inactive,inactive,inactive,,
COc1cc(OC2CCN(C)CC2)ccc1Nc1ncc2c(n1)n(C1CCCC1)c(=O)n2C,2.88%,,,14.8 µM (active),18.6 µM (active),,13.2 µM (active),3.32 µM (active),13.2 µM (active),,4.68 µM (active)
NC(=O)c1ccc(-c2nc(-c3ccc4c(c3)OCO4)c(-c3ccccn3)[nH]2)cc1,-10.5%,112,,inactive,inactive,,inactive,inactive,inactive,,
Cc1cc(NC(=O)Nc2ccc(N(C)C)cc2)c2cc(F)cc(F)c2n1,-0.105%,94.3,,,,,8.11 µM (active),,,,
CN1CC[C@@H](c2c(O)cc(O)c3c(=O)cc(-c4ccccc4Cl)oc23)[C@@H](O)C1,,,,0.417 µM (active),0.372 µM (active),,0.263 µM (active),0.468 µM (active),0.468 µM (active),0.217 µM (active),0.525 µM (active)
CC(=O)OCC(=O)[C@@]12N=C(C)O[C@@H]1C[C@H]1[C@@H]3CCC4=CC(=O)C=C[C@]4(C)[C@H]3[C@@H](O)C[C@@]12C,-1.69%,113,,inactive,,,inactive,inactive,inactive,,
Cc1cc2nc3c(=O)[nH]c(=O)nc-3n(CC(O)C(O)C(O)CO)c2cc1C (stereo not given),-37.4%,106,,inactive,inactive,inactive,inactive,inactive,inactive,,
O=C1[C@H](Cc2ccc(O)cc2)N2C(=O)CCN(C(=O)NCc3ccccc3)[C@H]2CN1Cc1cccc2ccccc12,18.1%,,,9.34 µM (active),,,9.34 µM (active),9.34 µM (active),5.25 µM (active),,11.8 µM (active)
Cc1cc(Nc2nc(N[C@@H](C)c3ccc(F)cc3)c(C#N)cc2F)n[nH]1,,,inactive,0.525 µM (active),0.105 µM (active),0.166 µM (active),0.525 µM (active),0.662 µM (active),,16.9 µM (active),
Nc1ccn([C@@H]2CS[C@H](CO)O2)c(=O)n1,-9.96%,113,,inactive,inactive,inactive,inactive,inactive,inactive,,
CN(Cc1cc(Br)cc(Br)c1N)C1CCCCC1,-11.7% and 14.8%,102,,inactive,inactive,,inactive,inactive,inactive,,
CC(C)NC[C@@H](C(=O)N1CCN(c2ncnc3c2[C@H](C)C[C@H]3O)CC1)c1ccc(Cl)cc1,,102,,,,,,,,34.3 µM (active),
Cc1ccc(O)c(C(CCN(C(C)C)C(C)C)c2ccccc2)c1 (stereo not given),47.6%,117,,,,,inactive,inactive,inactive,,
Nc1ccccc1NC(=O)c1ccc(CNc2nccc(-c3cccnc3)n2)cc1,65.9%,,inactive,1.32 µM (active),1.66 µM (active),,1.32 µM (active),,1.86 µM (active),,
COc1cc([C@@H]2c3cc4c(cc3[C@H](O)[C@H]3COC(=O)[C@@H]23)OCO4)cc(OC)c1OC,31.7%,,,0.468 µM (active),0.662 µM (active),,0.833 µM (active),0.833 µM (active),0.417 µM (active),,1.18 µM (active)

Structure (SMILES),activation [1],viability [2] [%],Potency [3],Potency [4],Potency [5],Potency [6],Potency [7],Potency [8],Potency [9],Potency [1],Potency [2]
O=C(NC1CCNCC1)c1[nH]ncc1NC(=O)c1c(Cl)cccc1Cl,,,,1.32 µM (active),2.09 µM (active),2.63 µM (active),1.05 µM (active),0.662 µM (active),1.05 µM (active),0.685 µM (active),11.8 µM (active)
Oc1c(Cl)cc(Cl)c2cccnc12,16.4% and -7.96%,,,5.25 µM (active),8.33 µM (active),,16.6 µM (active),11.8 µM (active),4.17 µM (active),,8.33 µM (active)
Cc1ncc([N+](=O)[O-])n1CC(C)O (stereo not given),12.6% and -16.1%,124,,inactive,inactive,inactive,inactive,inactive,inactive,,
CCNC(=O)c1cc2c(-c3cc(OCCN4CCCC4)c(Cl)cc3Cl)nc(N)nc2s1,-12.6%,,,1.29 µM (active),1.82 µM (active),,2.04 µM (active),0.363 µM (active),1.82 µM (active),,2.88 µM (active)
CCC(=O)O[C@]1(C(=O)SCF)[C@H](C)C[C@H]2[C@@H]3C[C@H](F)C4=CC(=O)C=C[C@]4(C)[C@@]3(F)[C@@H](O)C[C@@]21C,17.6% and 0.401%,114,,inactive,inactive,,inactive,inactive,inactive,,
NC(=O)Nc1sc(-c2ccc(F)cc2)cc1C(N)=O,-16.3%,,,1.86 µM (active),1.86 µM (active),,2.35 µM (active),1.86 µM (active),1.66 µM (active),,5.9 µM (active)
CN1CC(=O)NC1=NC(=O)Nc1cccc(Cl)c1,-20.6%,111,,inactive,inactive,,inactive,inactive,inactive,,
COc1ccc(COc2cc3oc(=O)c4cc(C(C)O)ccc4c3cc2OC)cc1 (stereo not given),0.91%,86.4,,,,,14.8 µM (active),,,,
CC(=O)SCC(Cc1ccccc1)C(=O)NCC(=O)OCc1ccccc1 (stereo not given),16.6%,105,,inactive,,,inactive,inactive,inactive,,
NC(=NCCCCCCN=C(N)N=C(N)Nc1ccc(Cl)cc1)N=C(N)Nc1ccc(Cl)cc1,19.1%,,,,,,18.6 µM (active),20.9 µM (active),,,26.3 µM (active)
NC(=O)c1cccnc1,-14.2% and 9.71%,106,,inactive,inactive,inactive,inactive,inactive,inactive,,
CC(C)C[C@@H](C(=O)N[C@H](C(=O)OC1CCCC1)c1ccccc1)[C@H](O)C(=O)NO,10.8%,,,20.9 µM (active),20.9 µM (active),,13.2 µM (active),3.32 µM (active),18.6 µM (active),,14.8 µM (active)
CN(C)S(=O)(=O)c1ccc2c(c1)C(=Cc1cc3c([nH]1)CCCC3)C(=O)N2,,101,,,,,5.9 µM (active),2.09 µM (active),,1.37 µM (active),
CN(c1ncccc1CNc1nc(Nc2ccc3c(c2)CC(=O)N3)ncc1C(F)(F)F)S(C)(=O)=O,,,,5.9 µM (active),4.68 µM (active),,6.61 µM (active),0.833 µM (active),5.25 µM (active),24.3 µM (active),6.61 µM (active)
C[C@H](Nc1ncnc2nc[nH]c12)c1cc2cccc(Cl)c2c(=O)n1-c1ccccc1,7%,,inactive,1.32 µM (active),,,,,,,
Nc1nc2c(c(=O)[nH]1)N(C=O)[C@H](CNc1ccc(C(=O)N[C@@H](CCC(=O)O)C(=O)O)cc1)CN2,10.2%,115,,inactive,inactive,inactive,inactive,inactive,inactive,,
CN1CCN2c3ncccc3Cc3ccccc3C2C1 (stereo not given),-22.2%,102,,inactive,inactive,inactive,inactive,inactive,inactive,,
COc1ccc(-c2cc(=O)c3c(O)cc(O[C@@H]4O[C@H](CO[C@@H]5O[C@@H](C)[C@H](O)[C@@H](O)[C@H]5O)[C@@H](O)[C@H](O)[C@H]4O)cc3o2)cc1O,25.9%,112,,inactive,inactive,inactive,inactive,inactive,inactive,,
COc1cc(C(=O)NS(=O)(=O)c2ccccc2C)ccc1Cc1cn(C)c2ccc(NC(=O)OC3CCCC3)cc12,105%,119,,inactive,inactive,inactive,inactive,inactive,inactive,,
C[C@@H]1CN(c2c(F)c(N)c3c(=O)c(C(=O)O)cn(C4CC4)c3c2F)C[C@H](C)N1,22.7%,102,,inactive,inactive,inactive,inactive,inactive,inactive,,
